{"source": "the supplement of paper PMC6555819", "data": [{"system": "PPARg homodimer (NR concentration 180 nM)", "experiment": "PBM binding z-score (relative to random genomic background probes); higher = stronger binding; sequences stand for … in GC…GCGATTGACAGCGTAGAATGAAGG", "outline": "(§1)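 The probes on custom Agilent 4×180K protein-binding microarrays were double-stranded, with 34-nt variable regions bearing direct-repeat seeds, single-nucleotide variants, half-site ablations and random human genomic background sequences. Incubation lasted 1 h with ligand-free nuclear receptor dimers in PBS pH 7.4, 2% milk, 0.02% Triton X-100, 1 mM DTT, 0.2 mg/mL BSA and 0.4 mg/ml salmon testes DNA. Antibodies against each partner (one per run) detected bound dimers, and fluorescence scans were regression-normalized. Binding z-scores take the random background probes as reference.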", "values": [{"sequence": "CGAACTAGGTCAAGGACAGTGAGTCTCCGCACGC", "PBM binding z-score": 1.2}, {"sequence": "TCATATAGGTAAATGCTAGGTGACAGTCCGATCT", "PBM binding z-score": 0.369}, {"sequence": "ATATGTAGGTTATCGTGTCATTCAGTTTGCGCAT", "PBM binding z-score": 1.76}, {"sequence": "GCTTACGGGTCAAAGGTTATATCATGAATAGAAT", "PBM binding z-score": 4.59}, {"sequence": "TCTTGTAGACCAACAGGAGGTTAAGAAAGATCGA", "PBM binding z-score": -0.0799}, {"sequence": "TCTGCTAGGTCAACGCTGGTCAGCTAATCTGCTA", "PBM binding z-score": 1.34}, {"sequence": "ATCTCTAGGTTACAAGTTCAGTGAAAGAGAGGAC", "PBM binding z-score": 2.22}, {"sequence": "CCTGCTGGGTCAATGGTCAGCTAAAGCAGCTCGC", "PBM binding z-score": 0.557}, {"sequence": "TCATATAGGTAAGCAGGTGAAAGTCCGTAAGTTA", "PBM binding z-score": 0.516}, {"sequence": "CCTACTGGGCCAAAAAGGTCTTTGATGCCGATAA", "PBM binding z-score": -0.284}, {"sequence": "CGAACTAGGTCAAGGTCAAAGTCGGTTTGTGCCA", "PBM binding z-score": 4.39}, {"sequence": "GTACCAAAGTGAATAGGTCGTTGATGAGTAGGCG", "PBM binding z-score": 0.312}, {"sequence": "GGAACGAGGGCAAGTTCATAGCAGAGTTTGATGG", "PBM binding z-score": 0.648}, {"sequence": "ACTTACGGGGCAACGAGGTTATAGCACGCGTATA", "PBM binding z-score": 0.811}, {"sequence": "GCTTACGGGGCAAAGGTTATAGCATGAATAGAAT", "PBM binding z-score": 2.67}, {"sequence": "ATCTCTAGGTAAGACTGAGTTCAGTGAAGAACGC", "PBM binding z-score": 0.874}, {"sequence": "ATCGAAAGGTCCTGAGGTGAGTATACAGAAAGGC", "PBM binding z-score": 0.413}, {"sequence": "TCGAGTAGGTTACCAATGGGGCATTGAGCTTTCT", "PBM binding z-score": -0.0976}, {"sequence": "CCTACTGGGCCACGAAAGGTCATTGATTCAGTGA", "PBM binding z-score": 4.26}, {"sequence": "CAAACTAGGTCACGAAAGGACAAAGTCGAATGAC", "PBM binding z-score": 2.7}, {"sequence": "AGAATGAGGTAATTAAGATCAGGGAATTGCGGTC", "PBM binding z-score": -0.649}, {"sequence": "ACTAGCTGGTCAGCTGAGGTCACACACAATTCGG", "PBM binding z-score": 2.22}, {"sequence": "ACTATTAGTGGAGACGAGGGCAACCGATAGGTTG", "PBM binding z-score": -0.247}, {"sequence": "CAGACTAGGTCAAGGTCAAAGTCGGTTTGTGCCA", "PBM binding z-score": 3.79}, {"sequence": "TTTTGTAGATCAATAGAGGTTAAGAAAGTGCGCT", "PBM binding z-score": 1.32}, {"sequence": "CCTAGTTGGTTAGGAGGTCACACACCGGATATGA", "PBM binding z-score": 4.26}, {"sequence": "CTGACTGGGGCAAGGTTACCATAACGCACAGCCA", "PBM binding z-score": 0.436}, {"sequence": "GGAACGAGGGCAAAGTCGATAGCATCTGTCGACG", "PBM binding z-score": -0.309}, {"sequence": "TCATATATGTAATACAGGTGAAAGTCGGCATCTA", "PBM binding z-score": 0.745}, {"sequence": "CAAACTAGGTCAAAGGTGAAAGTCGAGCCAACCA", "PBM binding z-score": 4.11}, {"sequence": "CAAACTAGGTCAAGAGGTCTAAGTCCGCTTCCCG", "PBM binding z-score": 1.86}, {"sequence": "TTACCAAGGTGAAAGGTCGTTGTTGCACGCCTTG", "PBM binding z-score": 1.39}, {"sequence": "CCGAGTTGGTTATGGGGCATTCAGGCAACGGTGA", "PBM binding z-score": 0.998}, {"sequence": "CACCCTAGGTCAGGGCCAGTATAGGAGGAACGTT", "PBM binding z-score": 1.71}, {"sequence": "AGAATGAGGTTATTAAGATCGGGGAATTGCGGTC", "PBM binding z-score": 0.639}, {"sequence": "TGAATGATGTTAAAGATCAGGGAACGTGGCGTCG", "PBM binding z-score": 0.216}, {"sequence": "CAGCCTAGGTCAGGGCCAGTACAGGAGGAACGTT", "PBM binding z-score": 0.93}, {"sequence": "TGAATGAGTTTATAAGATCAGGGAACGTTGCAAA", "PBM binding z-score": 0.106}, {"sequence": "ATACCAAGGTAATCGTGAGGTCGTTGATACTAAC", "PBM binding z-score": 0.827}]}, {"system": "PXR:RXRa (NR concentration 270 nM, RXRa partner concentration 90 nM)", "experiment": "PBM binding z-score (relative to random genomic background probes); higher = stronger binding; sequences stand for … in GC…GCGATTGACAGCGTAGAATGAAGG", "outline": "as §1", "values": [{"sequence": "CGAACTAGGTCAAGGACAGTGAGTCTCCGCACGC", "PBM binding z-score": 0.826}, {"sequence": "TCATATAGGTAAATGCTAGGTGACAGTCCGATCT", "PBM binding z-score": 0.559}, {"sequence": "ATATGTAGGTTATCGTGTCATTCAGTTTGCGCAT", "PBM binding z-score": 1.17}, {"sequence": "GCTTACGGGTCAAAGGTTATATCATGAATAGAAT", "PBM binding z-score": 6.41}, {"sequence": "TCTTGTAGACCAACAGGAGGTTAAGAAAGATCGA", "PBM binding z-score": 0.757}, {"sequence": "TCTGCTAGGTCAACGCTGGTCAGCTAATCTGCTA", "PBM binding z-score": 2}, {"sequence": "ATCTCTAGGTTACAAGTTCAGTGAAAGAGAGGAC", "PBM binding z-score": 2.38}, {"sequence": "CCTGCTGGGTCAATGGTCAGCTAAAGCAGCTCGC", "PBM binding z-score": 0.874}, {"sequence": "TCATATAGGTAAGCAGGTGAAAGTCCGTAAGTTA", "PBM binding z-score": 0.257}, {"sequence": "CCTACTGGGCCAAAAAGGTCTTTGATGCCGATAA", "PBM binding z-score": -0.31}, {"sequence": "CGAACTAGGTCAAGGTCAAAGTCGGTTTGTGCCA", "PBM binding z-score": 5.28}, {"sequence": "GTACCAAAGTGAATAGGTCGTTGATGAGTAGGCG", "PBM binding z-score": -0.00367}, {"sequence": "GGAACGAGGGCAAGTTCATAGCAGAGTTTGATGG", "PBM binding z-score": 3.66}, {"sequence": "ACTTACGGGGCAACGAGGTTATAGCACGCGTATA", "PBM binding z-score": 1.62}, {"sequence": "GCTTACGGGGCAAAGGTTATAGCATGAATAGAAT", "PBM binding z-score": 2.99}, {"sequence": "ATCTCTAGGTAAGACTGAGTTCAGTGAAGAACGC", "PBM binding z-score": 2.66}, {"sequence": "ATCGAAAGGTCCTGAGGTGAGTATACAGAAAGGC", "PBM binding z-score": 0.102}, {"sequence": "TCGAGTAGGTTACCAATGGGGCATTGAGCTTTCT", "PBM binding z-score": 0.039}, {"sequence": "CCTACTGGGCCACGAAAGGTCATTGATTCAGTGA", "PBM binding z-score": 5.45}, {"sequence": "CAAACTAGGTCACGAAAGGACAAAGTCGAATGAC", "PBM binding z-score": 4.22}, {"sequence": "AGAATGAGGTAATTAAGATCAGGGAATTGCGGTC", "PBM binding z-score": -0.0568}, {"sequence": "ACTAGCTGGTCAGCTGAGGTCACACACAATTCGG", "PBM binding z-score": 5.58}, {"sequence": "ACTATTAGTGGAGACGAGGGCAACCGATAGGTTG", "PBM binding z-score": 0.218}, {"sequence": "CAGACTAGGTCAAGGTCAAAGTCGGTTTGTGCCA", "PBM binding z-score": 5.16}, {"sequence": "TTTTGTAGATCAATAGAGGTTAAGAAAGTGCGCT", "PBM binding z-score": 3.37}, {"sequence": "CCTAGTTGGTTAGGAGGTCACACACCGGATATGA", "PBM binding z-score": 4.03}, {"sequence": "CTGACTGGGGCAAGGTTACCATAACGCACAGCCA", "PBM binding z-score": 0.519}, {"sequence": "GGAACGAGGGCAAAGTCGATAGCATCTGTCGACG", "PBM binding z-score": 0.155}, {"sequence": "TCATATATGTAATACAGGTGAAAGTCGGCATCTA", "PBM binding z-score": 0.801}, {"sequence": "CAAACTAGGTCAAAGGTGAAAGTCGAGCCAACCA", "PBM binding z-score": 4.59}, {"sequence": "CAAACTAGGTCAAGAGGTCTAAGTCCGCTTCCCG", "PBM binding z-score": 1.66}, {"sequence": "TTACCAAGGTGAAAGGTCGTTGTTGCACGCCTTG", "PBM binding z-score": 3.78}, {"sequence": "CCGAGTTGGTTATGGGGCATTCAGGCAACGGTGA", "PBM binding z-score": 0.00372}, {"sequence": "CACCCTAGGTCAGGGCCAGTATAGGAGGAACGTT", "PBM binding z-score": 0.664}, {"sequence": "AGAATGAGGTTATTAAGATCGGGGAATTGCGGTC", "PBM binding z-score": 1.23}, {"sequence": "TGAATGATGTTAAAGATCAGGGAACGTGGCGTCG", "PBM binding z-score": -0.226}, {"sequence": "CAGCCTAGGTCAGGGCCAGTACAGGAGGAACGTT", "PBM binding z-score": 0.659}, {"sequence": "TGAATGAGTTTATAAGATCAGGGAACGTTGCAAA", "PBM binding z-score": 0.215}, {"sequence": "ATACCAAGGTAATCGTGAGGTCGTTGATACTAAC", "PBM binding z-score": 2.55}]}]}
